Results published in ChEMBL document CHEMBL1961873, “Compounds: GSK PKIS; Assays: Nanosyn kinase panel” (2012).

Experiments:
[1] = target: Sphingosine kinase 1 (Homo sapiens) (UniProt Q9NYA1); settings: at 1 µM;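 note: mean SPHK1 inhibition value reported from the GSK PKIS kinase panel screen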
[2] = target: T1, Sphingosine kinase 2 (Homo sapiens) (UniProt Q9NRA0); settings: at 0.1 µM
T1 sequence (whole entry): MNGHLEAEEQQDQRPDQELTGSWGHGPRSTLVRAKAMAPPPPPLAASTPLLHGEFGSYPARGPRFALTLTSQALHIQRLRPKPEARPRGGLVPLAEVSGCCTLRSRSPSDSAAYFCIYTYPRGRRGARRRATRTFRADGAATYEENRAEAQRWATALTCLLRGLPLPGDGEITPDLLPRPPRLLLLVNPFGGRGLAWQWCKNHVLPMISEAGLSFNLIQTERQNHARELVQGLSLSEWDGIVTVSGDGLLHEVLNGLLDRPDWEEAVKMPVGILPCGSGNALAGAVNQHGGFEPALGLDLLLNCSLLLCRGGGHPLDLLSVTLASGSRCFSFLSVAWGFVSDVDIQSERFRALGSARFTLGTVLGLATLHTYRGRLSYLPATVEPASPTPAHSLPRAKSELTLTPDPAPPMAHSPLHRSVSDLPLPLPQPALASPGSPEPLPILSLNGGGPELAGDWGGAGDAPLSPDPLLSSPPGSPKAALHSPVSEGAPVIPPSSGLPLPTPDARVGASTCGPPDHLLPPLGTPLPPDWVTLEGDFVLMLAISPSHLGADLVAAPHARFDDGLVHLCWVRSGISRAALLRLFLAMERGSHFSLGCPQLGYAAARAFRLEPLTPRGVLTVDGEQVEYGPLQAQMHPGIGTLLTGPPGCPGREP

[3] = target: T1, Sphingosine kinase 2 (Homo sapiens); settings: at 1 µM
[4] = target: Casein kinase II subunit alpha (Homo sapiens) (UniProt P68400); settings: at 0.1 µM
Sequence of Casein kinase II subunit alpha (Homo sapiens) (P68400 whole entry, looked up): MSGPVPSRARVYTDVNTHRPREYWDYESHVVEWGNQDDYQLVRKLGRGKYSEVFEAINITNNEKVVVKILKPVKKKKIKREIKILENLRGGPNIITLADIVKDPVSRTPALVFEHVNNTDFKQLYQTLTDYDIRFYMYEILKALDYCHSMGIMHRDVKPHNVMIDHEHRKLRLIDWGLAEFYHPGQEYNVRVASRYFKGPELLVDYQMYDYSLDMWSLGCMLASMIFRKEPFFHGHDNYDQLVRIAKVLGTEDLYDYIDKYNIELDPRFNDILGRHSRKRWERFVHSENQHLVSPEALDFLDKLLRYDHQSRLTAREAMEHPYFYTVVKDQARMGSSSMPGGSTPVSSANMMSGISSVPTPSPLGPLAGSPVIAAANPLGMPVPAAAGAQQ

[5] = target: Casein kinase II subunit alpha (Homo sapiens) (UniProt P68400); settings: at 1 µM
[6] = target: T2, Inhibitor of nuclear factor kappa-B kinase subunit alpha (Homo sapiens) (UniProt O15111); settings: at 0.1 µM
T2 sequence (whole entry): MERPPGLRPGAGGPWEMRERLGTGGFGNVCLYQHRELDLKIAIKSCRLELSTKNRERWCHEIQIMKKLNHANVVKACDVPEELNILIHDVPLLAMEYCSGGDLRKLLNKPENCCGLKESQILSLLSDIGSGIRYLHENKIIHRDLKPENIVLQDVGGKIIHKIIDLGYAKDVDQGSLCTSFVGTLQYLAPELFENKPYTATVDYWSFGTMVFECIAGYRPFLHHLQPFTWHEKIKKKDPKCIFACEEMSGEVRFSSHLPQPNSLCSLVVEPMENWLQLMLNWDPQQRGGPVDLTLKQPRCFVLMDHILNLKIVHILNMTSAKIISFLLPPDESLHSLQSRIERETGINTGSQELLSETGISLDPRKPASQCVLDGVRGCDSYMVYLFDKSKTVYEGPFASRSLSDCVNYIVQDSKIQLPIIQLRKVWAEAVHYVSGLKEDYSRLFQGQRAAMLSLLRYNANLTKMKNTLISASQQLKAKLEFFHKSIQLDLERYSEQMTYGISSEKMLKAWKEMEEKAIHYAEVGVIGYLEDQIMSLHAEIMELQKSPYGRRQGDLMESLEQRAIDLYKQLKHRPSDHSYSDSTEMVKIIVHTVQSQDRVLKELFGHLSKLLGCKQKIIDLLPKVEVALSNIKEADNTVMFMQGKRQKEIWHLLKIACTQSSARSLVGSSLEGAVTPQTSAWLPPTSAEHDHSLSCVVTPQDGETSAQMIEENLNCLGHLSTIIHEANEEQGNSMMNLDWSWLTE

[7] = target: T2, Inhibitor of nuclear factor kappa-B kinase subunit alpha (Homo sapiens); settings: at 1 µM
[8] = target: T3, Inhibitor of nuclear factor kappa-B kinase subunit beta (Homo sapiens) (UniProt O14920); settings: at 0.1 µM
T3 sequence (whole entry): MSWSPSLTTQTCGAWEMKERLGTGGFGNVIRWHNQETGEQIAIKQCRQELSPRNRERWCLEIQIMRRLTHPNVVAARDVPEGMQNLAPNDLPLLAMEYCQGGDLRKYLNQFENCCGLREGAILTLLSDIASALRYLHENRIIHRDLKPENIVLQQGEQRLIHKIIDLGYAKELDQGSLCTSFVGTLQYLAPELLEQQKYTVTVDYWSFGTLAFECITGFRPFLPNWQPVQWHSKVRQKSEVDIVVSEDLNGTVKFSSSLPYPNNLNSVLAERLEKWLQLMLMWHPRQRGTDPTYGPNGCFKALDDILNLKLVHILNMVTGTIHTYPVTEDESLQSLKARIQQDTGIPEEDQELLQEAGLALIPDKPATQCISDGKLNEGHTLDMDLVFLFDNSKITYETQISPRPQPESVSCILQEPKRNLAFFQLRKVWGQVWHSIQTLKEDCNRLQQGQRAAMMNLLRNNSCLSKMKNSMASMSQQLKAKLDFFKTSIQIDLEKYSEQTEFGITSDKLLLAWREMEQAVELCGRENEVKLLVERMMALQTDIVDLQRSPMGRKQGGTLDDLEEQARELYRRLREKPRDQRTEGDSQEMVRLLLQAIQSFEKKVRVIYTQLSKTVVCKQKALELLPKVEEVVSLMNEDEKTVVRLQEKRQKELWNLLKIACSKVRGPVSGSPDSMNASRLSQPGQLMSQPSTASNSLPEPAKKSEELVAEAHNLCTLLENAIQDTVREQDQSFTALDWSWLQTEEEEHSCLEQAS

[9] = target: T3, Inhibitor of nuclear factor kappa-B kinase subunit beta (Homo sapiens); settings: at 1 µM
[10] = target: T4, Inhibitor of nuclear factor kappa-B kinase subunit epsilon (Homo sapiens) (UniProt Q14164); settings: at 0.1 µM
T4 sequence (whole entry): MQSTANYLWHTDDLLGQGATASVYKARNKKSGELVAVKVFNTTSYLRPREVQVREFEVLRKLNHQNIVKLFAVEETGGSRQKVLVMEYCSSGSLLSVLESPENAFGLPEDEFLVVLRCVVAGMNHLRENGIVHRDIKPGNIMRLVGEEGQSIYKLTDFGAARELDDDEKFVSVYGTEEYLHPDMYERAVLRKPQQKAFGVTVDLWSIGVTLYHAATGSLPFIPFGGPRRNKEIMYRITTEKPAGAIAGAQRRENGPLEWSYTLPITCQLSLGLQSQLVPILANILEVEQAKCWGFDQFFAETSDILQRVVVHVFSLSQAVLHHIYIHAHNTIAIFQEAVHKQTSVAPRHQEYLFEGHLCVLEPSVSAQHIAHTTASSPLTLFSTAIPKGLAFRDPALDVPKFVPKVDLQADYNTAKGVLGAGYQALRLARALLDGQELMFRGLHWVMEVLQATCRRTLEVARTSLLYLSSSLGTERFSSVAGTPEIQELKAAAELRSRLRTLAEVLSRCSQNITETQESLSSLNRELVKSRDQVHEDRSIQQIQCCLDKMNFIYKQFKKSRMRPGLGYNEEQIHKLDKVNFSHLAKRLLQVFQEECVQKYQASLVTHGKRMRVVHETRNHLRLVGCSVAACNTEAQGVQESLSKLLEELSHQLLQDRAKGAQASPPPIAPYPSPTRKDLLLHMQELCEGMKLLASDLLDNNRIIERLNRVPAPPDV

[11] = target: T4, Inhibitor of nuclear factor kappa-B kinase subunit epsilon (Homo sapiens); settings: at 1 µM
[12] = target: T5, Serine/threonine-protein kinase Nek1 (Homo sapiens) (UniProt Q96PY6); settings: at 0.1 µM
T5 sequence (whole entry): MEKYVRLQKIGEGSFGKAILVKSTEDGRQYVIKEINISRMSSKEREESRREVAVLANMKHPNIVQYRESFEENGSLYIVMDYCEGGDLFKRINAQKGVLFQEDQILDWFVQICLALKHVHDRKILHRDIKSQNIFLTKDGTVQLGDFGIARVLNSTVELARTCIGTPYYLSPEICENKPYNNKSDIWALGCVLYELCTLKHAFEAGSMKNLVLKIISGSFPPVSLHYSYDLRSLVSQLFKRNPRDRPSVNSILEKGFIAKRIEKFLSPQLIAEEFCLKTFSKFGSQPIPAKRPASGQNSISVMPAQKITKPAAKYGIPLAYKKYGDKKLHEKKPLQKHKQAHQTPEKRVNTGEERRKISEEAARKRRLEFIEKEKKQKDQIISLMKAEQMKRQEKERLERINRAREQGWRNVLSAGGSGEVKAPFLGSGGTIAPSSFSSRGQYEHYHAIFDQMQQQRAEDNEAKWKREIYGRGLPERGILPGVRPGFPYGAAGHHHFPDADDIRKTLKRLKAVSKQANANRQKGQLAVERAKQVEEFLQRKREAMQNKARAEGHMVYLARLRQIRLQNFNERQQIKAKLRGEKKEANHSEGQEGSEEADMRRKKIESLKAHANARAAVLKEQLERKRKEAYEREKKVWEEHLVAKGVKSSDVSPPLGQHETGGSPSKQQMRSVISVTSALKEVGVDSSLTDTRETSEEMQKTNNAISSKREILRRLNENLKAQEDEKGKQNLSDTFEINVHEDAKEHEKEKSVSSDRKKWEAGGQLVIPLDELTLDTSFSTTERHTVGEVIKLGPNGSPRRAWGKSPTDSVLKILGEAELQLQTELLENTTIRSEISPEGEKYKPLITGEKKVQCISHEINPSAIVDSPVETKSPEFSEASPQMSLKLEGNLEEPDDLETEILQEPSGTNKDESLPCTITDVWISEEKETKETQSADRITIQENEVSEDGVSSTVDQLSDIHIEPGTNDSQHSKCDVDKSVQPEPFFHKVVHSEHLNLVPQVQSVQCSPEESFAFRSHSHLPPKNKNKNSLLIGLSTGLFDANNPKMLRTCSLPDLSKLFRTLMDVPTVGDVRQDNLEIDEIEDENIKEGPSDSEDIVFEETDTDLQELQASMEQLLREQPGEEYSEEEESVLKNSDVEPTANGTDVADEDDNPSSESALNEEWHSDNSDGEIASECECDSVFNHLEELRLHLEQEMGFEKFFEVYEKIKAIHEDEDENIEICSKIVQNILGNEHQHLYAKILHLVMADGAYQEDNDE

[13] = target: T5, Serine/threonine-protein kinase Nek1 (Homo sapiens); settings: at 1 µM
[14] = target: T6, Serine/threonine-protein kinase Nek2 (Homo sapiens) (UniProt P51955); settings: at 0.1 µM
T6 sequence (whole entry): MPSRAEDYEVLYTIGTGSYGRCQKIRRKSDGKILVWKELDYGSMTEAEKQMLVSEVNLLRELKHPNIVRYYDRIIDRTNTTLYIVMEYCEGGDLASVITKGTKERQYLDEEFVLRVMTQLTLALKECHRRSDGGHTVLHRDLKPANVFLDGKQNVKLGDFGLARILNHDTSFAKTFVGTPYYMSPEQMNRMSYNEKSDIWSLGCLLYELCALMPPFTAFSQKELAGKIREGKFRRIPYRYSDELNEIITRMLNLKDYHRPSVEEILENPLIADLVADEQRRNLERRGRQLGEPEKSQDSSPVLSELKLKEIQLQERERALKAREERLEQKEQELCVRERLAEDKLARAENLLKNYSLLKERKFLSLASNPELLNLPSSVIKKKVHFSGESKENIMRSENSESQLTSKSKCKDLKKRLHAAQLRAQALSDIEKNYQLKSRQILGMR

[15] = target: T6, Serine/threonine-protein kinase Nek2 (Homo sapiens); settings: at 1 µM
[16] = target: Serine/threonine-protein kinase Nek6 (Homo sapiens) (UniProt Q9HC98); settings: at 0.1 µM
Sequence of Serine/threonine-protein kinase Nek6 (Homo sapiens) (Q9HC98 whole entry): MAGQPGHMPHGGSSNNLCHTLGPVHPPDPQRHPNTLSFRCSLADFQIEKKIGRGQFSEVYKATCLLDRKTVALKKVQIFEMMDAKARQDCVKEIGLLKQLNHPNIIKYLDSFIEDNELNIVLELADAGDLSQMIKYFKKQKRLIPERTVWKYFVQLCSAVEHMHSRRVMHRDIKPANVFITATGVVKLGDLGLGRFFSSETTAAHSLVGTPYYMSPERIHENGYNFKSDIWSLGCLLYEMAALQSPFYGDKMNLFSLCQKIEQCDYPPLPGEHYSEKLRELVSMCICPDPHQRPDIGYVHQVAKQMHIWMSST

[17] = target: Serine/threonine-protein kinase Nek6 (Homo sapiens) (UniProt Q9HC98); settings: at 1 µM
[18] = target: Serine/threonine-protein kinase Nek7 (Homo sapiens) (UniProt Q8TDX7); settings: at 0.1 µM
Sequence of Serine/threonine-protein kinase Nek7 (Homo sapiens) (Q8TDX7 whole entry, looked up): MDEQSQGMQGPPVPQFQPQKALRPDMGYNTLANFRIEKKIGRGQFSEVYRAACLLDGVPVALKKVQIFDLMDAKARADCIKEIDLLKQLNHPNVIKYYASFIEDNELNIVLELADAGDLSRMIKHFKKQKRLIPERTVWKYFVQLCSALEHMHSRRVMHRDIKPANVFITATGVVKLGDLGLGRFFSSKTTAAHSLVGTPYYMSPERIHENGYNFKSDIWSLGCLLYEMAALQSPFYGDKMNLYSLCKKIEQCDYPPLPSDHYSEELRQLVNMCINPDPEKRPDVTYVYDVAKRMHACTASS

[19] = target: Serine/threonine-protein kinase Nek7 (Homo sapiens) (UniProt Q8TDX7); settings: at 1 µM
[20] = target: T7, Serine/threonine-protein kinase Nek9 (Homo sapiens) (UniProt Q8TD19); settings: at 0.1 µM;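 note: reported value is the mean percent inhibition of NEK9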
T7 sequence (whole entry): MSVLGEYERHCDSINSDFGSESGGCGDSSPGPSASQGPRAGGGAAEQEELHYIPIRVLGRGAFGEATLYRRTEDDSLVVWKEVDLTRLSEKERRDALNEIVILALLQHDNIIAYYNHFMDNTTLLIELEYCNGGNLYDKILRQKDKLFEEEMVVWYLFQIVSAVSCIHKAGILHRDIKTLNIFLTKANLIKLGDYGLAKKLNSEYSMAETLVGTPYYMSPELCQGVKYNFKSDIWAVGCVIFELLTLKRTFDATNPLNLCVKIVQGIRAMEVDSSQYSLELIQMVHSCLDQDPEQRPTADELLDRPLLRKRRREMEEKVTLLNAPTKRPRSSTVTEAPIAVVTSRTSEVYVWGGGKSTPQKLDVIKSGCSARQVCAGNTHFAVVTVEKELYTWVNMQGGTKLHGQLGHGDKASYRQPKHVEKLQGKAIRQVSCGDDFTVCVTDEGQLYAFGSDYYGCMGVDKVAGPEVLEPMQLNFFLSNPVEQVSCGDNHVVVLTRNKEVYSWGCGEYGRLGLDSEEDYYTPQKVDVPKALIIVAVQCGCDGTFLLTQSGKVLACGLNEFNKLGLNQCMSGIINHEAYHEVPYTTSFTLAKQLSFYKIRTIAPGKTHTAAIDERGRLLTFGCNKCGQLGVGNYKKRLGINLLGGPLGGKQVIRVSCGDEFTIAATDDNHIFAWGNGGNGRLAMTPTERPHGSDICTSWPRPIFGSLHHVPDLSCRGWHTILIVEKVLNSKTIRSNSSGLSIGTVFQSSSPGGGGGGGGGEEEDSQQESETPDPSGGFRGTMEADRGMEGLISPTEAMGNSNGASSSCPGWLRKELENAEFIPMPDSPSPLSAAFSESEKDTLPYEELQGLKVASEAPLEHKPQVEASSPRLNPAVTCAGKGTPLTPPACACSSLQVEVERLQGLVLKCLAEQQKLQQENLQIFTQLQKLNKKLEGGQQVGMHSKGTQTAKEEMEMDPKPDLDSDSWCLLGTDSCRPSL

Sequence of Sphingosine kinase 1 (Homo sapiens) (Q9NYA1 whole entry): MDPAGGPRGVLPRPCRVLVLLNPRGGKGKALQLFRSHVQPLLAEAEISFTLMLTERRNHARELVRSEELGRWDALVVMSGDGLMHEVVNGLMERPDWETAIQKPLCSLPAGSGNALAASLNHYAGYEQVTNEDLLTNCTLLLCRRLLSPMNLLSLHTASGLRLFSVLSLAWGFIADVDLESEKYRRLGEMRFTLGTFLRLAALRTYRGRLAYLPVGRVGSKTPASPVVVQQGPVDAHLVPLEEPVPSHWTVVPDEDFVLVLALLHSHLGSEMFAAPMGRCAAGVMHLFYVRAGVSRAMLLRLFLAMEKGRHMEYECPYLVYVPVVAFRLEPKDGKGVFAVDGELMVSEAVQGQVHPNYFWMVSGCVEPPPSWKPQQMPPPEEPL

SMILES | inhibition [1] [%] | inhibition [2] [%] | inhibition [3] [%] | inhibition [4] [%] | inhibition [5] [%] | inhibition [6] [%] | inhibition [7] [%] | inhibition [8] [%] | inhibition [9] [%] | inhibition [10] [%] | inhibition [11] [%] | inhibition [12] [%] | inhibition [13] [%] | inhibition [14] [%] | inhibition [15] [%] | inhibition [16] [%] | inhibition [17] [%] | inhibition [18] [%] | inhibition [19] [%] | inhibition [20] [%]
N#Cc1c(NC(=O)c2ccccc2F)sc2c1CCCC2 | 1.37 | 0.4 | -1.81 | 2.62 | 1.09 | 2.43 | 5.52 | -1.19 | -1.36 | -2.08 | -0.39 | 1.15 | 2.83 | 1.03 | 3.25 | -4.29 | -1.45 | -2.18 | 0.08 | -2.9
O=C1Nc2ccccc2/C1=C/Nc1ccc2[nH]c(=O)[nH]c2c1 | -0.67 | -0.03 | -2.68 | 3.81 | 13.9 | 12.9 | 10.2 | 7.85 | 11.6 | 8.71 | 23.3 | 2.99 | 2.85 | 5.3 | 5.56 | 2.8 | 4.32 | 6.08 | 4.96 | 9.7
